PLK1 PBD block – qHTS for Inhibitors of PLK1-PDB (polo-like kinase 1 - polo-box domain): Primary Screen | Serine/threonine-protein kinase PLK1 (Homo sapiens), P53350 | Plk1 PBD binding of FITC phosphopeptide, fluorescence polarization | Potency, µM, for the others: max response, negative = inhibition, hits mostly inhibitors | 360,000 tested, 2.8% active; also: series mostly up to about 57 µM; nearly all actives have a fitted effect of over 65% in size
TDP1 block – qHTS Assay for Inhibitors of Tyrosyl-DNA Phosphodiesterase (TDP1); 350,000 tested, 0.28% active; recombinant TDP1, AlphaScreen DNA substrate cleavage; Potency, µM (series often up to 130 µM), for the others: top-dose activity change, negative = inhibition, usual class: inhibitors; Tyrosyl-DNA phosphodiesterase 1 (Homo sapiens), Q9NUW8; also: nearly all actives have a fitted effect of over 40% in size
Target sequence (Q9NUW8 whole entry, looked up): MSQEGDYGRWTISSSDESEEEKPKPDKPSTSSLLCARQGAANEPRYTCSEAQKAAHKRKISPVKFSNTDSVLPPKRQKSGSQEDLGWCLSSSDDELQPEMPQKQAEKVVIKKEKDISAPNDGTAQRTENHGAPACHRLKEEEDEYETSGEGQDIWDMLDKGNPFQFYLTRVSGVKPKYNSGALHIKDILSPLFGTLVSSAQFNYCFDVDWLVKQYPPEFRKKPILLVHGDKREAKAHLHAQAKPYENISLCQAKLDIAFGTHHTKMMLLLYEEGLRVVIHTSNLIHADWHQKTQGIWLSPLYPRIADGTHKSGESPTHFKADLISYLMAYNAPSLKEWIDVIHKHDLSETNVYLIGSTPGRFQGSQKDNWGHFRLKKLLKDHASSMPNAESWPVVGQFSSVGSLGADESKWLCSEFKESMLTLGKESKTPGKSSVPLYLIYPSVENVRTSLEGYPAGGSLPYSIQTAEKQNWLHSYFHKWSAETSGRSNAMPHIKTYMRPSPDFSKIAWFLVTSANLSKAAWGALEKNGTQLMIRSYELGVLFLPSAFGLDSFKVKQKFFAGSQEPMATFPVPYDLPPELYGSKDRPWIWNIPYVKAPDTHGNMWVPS
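Enzyme-compound mixtures sat 15 min at room temperature, followed by a 5 min reaction with 15 nM final substrate and 10 min with AlphaScreen beads. Recombinant human Tdp1 was used at 1 nM final.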
TDP1 cell noCPT – qHTS for Inhibitors of human tyrosyl-DNA phosphodiesterase 1 (TDP1): qHTS in cells in absence of CPT; DT40 Tdp1-/- hTDP1 cells, no CPT, ATP luminescence, 48 h; Potency, µM (highest dose often 46.2 µM), for inactives: at the top dose activity change, negative = growth inhibition, most hits filed as inhibitors; 420,000 tested, 15% active; AID 686978, 2013; also: nearly all actives have a fitted effect of over 55% in size
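Seeded 400 DT40-hTDP1 cells/well (vehicle DMSO, no 20 nM CPT); pinned compounds; ≥48 hr at 37 °C; CellTiter-Glo luminescence as viability measure.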
DT40 TDP1 CPT – qHTS for Inhibitors of human tyrosyl-DNA phosphodiesterase 1 (TDP1): qHTS in cells in presence of CPT; Potency, µM (doses to about 46.2 µM), for the others: at the highest dose activity change, negative = growth inhibition, most hits filed as inhibitors; chicken DT40 Tdp1-/-;hTDP1 cells + 20 nM CPT, ATP luminescence, 48 h; 420,000 tested, 12% active; AID 686979, 2013; also: nearly all actives have a fitted effect of over 55% in size
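Cell growth measured by CellTiter-Glo luminescence after a minimum 48 h, 37 C compound exposure with 20 nM CPT in Tdp1-knockout DT40 cells stably expressing hTDP1, seeded 400/well; qHTS titration format.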
VDR inh – Inhibitors of the vitamin D receptor (VDR): qHTS | VDR-SRC2-3 peptide fluorescence polarization, 2 h | 400,000 tested, 0.93% active | Potency, µM, for inactives: max response, negative = inhibition, actives largely listed as inhibitors
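Compounds are added to VDR with labelled SRC2-3 coactivator peptide and held 2 h at room temperature. Inhibition of the VDR–peptide interaction is then read as a change in fluorescence polarization.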
GCN5L2 inh – qHTS Assay for Inhibitors of GCN5L2; 390,000 tested, 0.21% active; Potency, µM (series often up to 58.9 µM), inactives show at the highest dose activity change, negative = inhibition, usual class: inhibitors; GCN5L2 HAT assay, ThioGlo1 CoA-SH fluorescence
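Enzyme at 20nM final was mixed with library compounds for 15 min at room temperature. Peptide H3(1-25) at 75uM, acetyl-CoA at 70uM and ThioGlo1 at 50uM were then added. Plates were read immediately and after 20 min (Ex340nm/Em540nm).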
An asterisk follows results filed as active; ? = inconclusive; . = no result given; ! = not active in a repeat; [ ] = dose if it differs, or a comment. A selection: hits, their analogues and other compounds. The true share with any hit is near 18%. Calls follow the shape of the dose curve; as a rule, active = well fitted curve in the direction sought with a large enough effect; inconclusive = small, poorly fitted or top-dose-only effect, or another doubt; inactive = no such curve, though single readings can be large; an effect the other way counts as inactive or inconclusive. % is scaled to controls: 0 for no effect and ±100 for the full control effect; potency is read from the fitted curve at half-maximal effect.

SMILES | PLK1 PBD block | TDP1 block | TDP1 cell noCPT | DT40 TDP1 CPT | VDR inh | GCN5L2 inh
Cc1ccc(-c2nc3ccc(Cl)cn3c2Nc2ccccc2C)s1 | . | 8% | 16µM* | 21µM* | -7% | 3%
Cc1ccc(C(=O)N[C@@H](C)CN2C3=NC[C@H](Cc4ccccc4)N3C[C@H]2Cc2ccc(O)cc2)cc1Br | -14% | . | 16µM* | 15µM* | -6% | -6%
CN1CCN(c2ncnc3ccc(Br)cc23)CC1 | -7% | 3% | ? | 26µM* | -11% | -4%
CC[C@@H]1CN2CCc3cc(OC)c(OC)cc3[C@H]2C[C@@H]1C[C@H]1NCCc2cc(OC)c(OC)cc21 | . | 6%[21 µM] | . | . | -1% | -3%[21.4 µM]
Nc1nc(/C(=C/CC(=O)O)C(=O)NC2C(=O)N3C(C(=O)O)=CCSC23)cs1 (stereo not given) | . | 25µM* | . | . | 50µM* | 10%
OCCBr | . | 5% | . | . | . | .
COC(=O)C1=C(c2ccc(OC)c(OC)c2)C[C@@H]2CC[C@H]1N2C(=O)N1CCCCC1 | -18% | 2% | 9.2µM* | 8.2µM* | -3% | 1%
COc1cc(CNC(=O)CCCC/C=C\C(C)C)ccc1O | . | 3% | ? | ? | -4% | -1%
C[C@]12CC[C@H]3[C@@H](CC[C@@]45O[C@@H]4C(O)=C(C#N)C[C@]35C)[C@@H]1CC[C@@H]2O | . | . | ? | -24% | . | .
C[C@@H]1CN([C@H](C)CO)C(=O)c2c(c3ccccc3n2C)-c2ccccc2CO[C@H]1CN(C)C(=O)Cc1ccccc1 | 2% | . | 13µM* | 23µM* | . | .
O=c1c2ccccc2nc(/C=C/c2ccccn2)n1-c1ccccc1 | -1% | -8% | -20% | -25% | 3% | -8%
Nc1ccc(-c2ccccc2)cc1 | 4% | 19% | -10% | -16% | 17% | .
CC(C)(O)C1C2OC(=O)C1[C@]1(O)C[C@H]3O[C@]34C(=O)O[C@H]2[C@]14C (stereo not given in full) (tested in a mixture with another compound) | . | -8%[56.1 µM] | . | . | -1% | 2%
CCOc1cc(/C=N/NC(=O)c2cccs2)ccc1OC(=O)N1CCOCC1 | -8% | 3% | 16µM* | ? | 6% | -3%
CCCSP(=O)(OCC)SCCC | . | . | -13%[92.5 µM] | 6%[92.5 µM] | . | .
O=C1NC(=S)N(c2ccc(F)cc2)C(=O)/C1=C/c1ccco1 | . | . | . | . | . | 5.6µM*
CC(=O)N1CCCc2cc(S(=O)(=O)N3CCCC(C(=O)N4CCN(c5ccccc5F)CC4)C3)ccc21 (stereo not given) | . | 0% | 5.8µM* | 3.7µM* | 1% | -10%
CCN(CC)Cc1nccn1-c1ccc([N+](=O)[O-])cc1C(=O)c1ccccc1Cl | . | . | 6µM* | -83% | . | .
O=S(=O)(c1ccccc1)N1CCN2CCCC2C1 (stereo not given) | -6% | 2% | 5% | 8% | 3% | -1%
Cc1ccc(O)cc1 | . | 3%[56.1 µM] | 3% | ? | 3% | 4%
CCCNC(=O)N1[C@H]2CC[C@@H]1C(C(=O)OC)=C(c1ccc(OC(F)(F)F)cc1)C2 | 5% | 1% | 15µM* | ? | 0% | -5%
Cc1cc([N+](=O)[O-])c2ccccc2[n+]1[O-] | ? | . | 0.052µM* | 0.046µM* | -5% | -4%
O=C1NC(=O)N(c2ccccc2)C(=O)/C1=C/C=C/c1ccco1 | 2.4µM* | . | 4.6µM* | 4.6µM* | 20µM* | 26%
c1csc(CN2CCNCC2)c1 | -12% | 8% | 5% | -1% | -11% | 10%
CN(C)Cc1c[nH]c2cc([N+](=O)[O-])ccc12 | -3% | . | -3% | -2% | 37% | .
SMILES | PLK1 PBD block | TDP1 block | TDP1 cell noCPT | DT40 TDP1 CPT | VDR inh | GCN5L2 inh
C=C1C(=O)O[C@@H]2C[C@@H](C)[C@@H]3C=CC(=O)[C@@]3(C)[C@@H](OC(=O)CC(=O)O[C@H]3[C@@H]4C(=C)C(=O)O[C@@H]4C[C@@H](C)[C@@H]4C=CC(=O)[C@]43C)[C@H]12 | ? | 2% | 0.073µM* | 0.058µM* | 18µM* | -7%
N#CC1c2ccccc2C=CN1C(=O)c1ccc(N(CCCl)CCCl)cc1 (stereo not given) | -12% | . | 18µM* | 23µM* | . | .
Cc1cccc(CN2CCN(C(=O)Cc3ccccc3)CC2)c1 | -15% | . | -24% | 1% | -4% | -1%
O=C(O)c1ccc([N+](=O)[O-])c([N+](=O)[O-])c1 | -19% | . | -16% | -10% | -3% | .
CCCCC[C@@H](/C=C/C=C\C/C=C\C/C=C\CCCC(=O)O)OO | . | 7% | -3%[0.628 µM] | -23%[0.628 µM] | -3% | 11%
CCC(=Nc1ccc2c(c1)CCC2)c1c(O)n(-c2ccc(OC)cc2)c(=O)[nH]c1=O | -9% | . | 15µM* | 21µM* | -16% | -1%
CC(C)c1oc(=O)cc2c1[C@@H](O)[C@H]1OC(=O)[C@@]3(C)CC[C@@H](O)[C@@]2(C)C13 (stereo not given in full) | -4% | 0% | 5.2µM* | 5.8µM* | -15% | 1%
O=C1CCC[C@H]2[C@@H]3CCCN4CCC[C@H](CN12)[C@H]34 | . | 6% | . | . | -1% | 12%
CC[C@H](CO)Nc1nc(NCc2ccccc2)c2ncn(C(C)C)c2n1 | . | 12%[56.1 µM] | 22µM*! | 25µM* | -4% | 13%
CC(=O)C[C@H](c1ccccc1)c1c(O)c2ccccc2oc1=O | . | 5% | . | . | 12% | -24%
CC(C)(C)n1nnnc1C(CCc1ccccc1)N1CCC2(CC1)C(=O)NCN2c1ccccc1 (stereo not given) | 4% | . | 15µM* | 21µM* | . | .
CC(C)c1cccc(C(C)C)c1OC(=O)NC(=O)c1c(F)cccc1F | -7% | 1% | -25% | ? | -17% | -10%
Oc1ccc2c3c1O[C@H]1c4c(c5ccccc5n4Cc4ccccc4)C[C@]4(O)[C@H](C2)N(CC2CC2)CC[C@@]314 | . | 20%[56.1 µM] | 13µM* | 12µM* | ? | -27%

Compound activity as filed in PubChem BioAssay.
